# Source: the supplement of paper PMC8728848
# The sample as a whole holds a higher share of the strongest signals than the screen did.
# What was measured:
# Assay in all cases: glycan array binding signal (z-score within array); higher = stronger binding
# Details in all cases: glycan notation: IUPAC condensed, linker removed; mutation: I144G
# [1] = target: Fuc(a1-2)Gal(b1-3)GalNAc(b1-3)Gal(a1-4)Gal(b1-4)Glc
# Procedure, shortened: (§1)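 Negative Z-scores can be read as non-binding. The Z-score is calculated within each array and then averaged across arrays of one protein sequence at different concentrations or buffers and across linkers. Arrays, 3228 in all, were curated from the Consortium for Functional Glycomics database and kept only where the protein sequence was available.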
# [2] = target: Fuc(a1-2)Gal(b1-3)GlcNAc(b1-3)[Fuc(a1-2)Gal(b1-3)GlcNAc(b1-6)]GalNAc
# Procedure, shortened: as §1
# [3] = target: Fuc(a1-2)Gal(b1-4)[Fuc(a1-3)]GlcNAc(b1-3)[Neu5Ac(a2-6)Gal(b1-4)GlcNAc(b1-6)]Gal(b1-4)Glc
# Procedure, shortened: as §1
# [4] = target: Fuc(a1-2)[Gal(a1-3)]Gal(b1-4)GlcNAc(b1-6)GalNAc
# Procedure, shortened: as §1
# [5] = target: Fuc(a1-2)[GalNAc(a1-3)]Gal
# Procedure, shortened: as §1
# [6] = target: Fuc(a1-2)[GalNAc(a1-3)]Gal(b1-3)GlcNAc(b1-2)Man(a1-3)[Fuc(a1-2)[GalNAc(a1-3)]Gal(b1-3)GlcNAc(b1-2)Man(a1-6)]Man(b1-4)GlcNAc(b1-4)[Fuc(a1-6)]GlcNAc
# Procedure, shortened: as §1
# [7] = target: Gal(a1-3)Gal(b1-4)GlcNAc(b1-2)Man(a1-3)[Gal(a1-3)Gal(b1-4)GlcNAc(b1-2)Man(a1-6)]Man(b1-4)GlcNAc(b1-4)GlcNAc
# Procedure, shortened: as §1
# [8] = target: Gal(a1-4)Gal(b1-4)GlcNAc(b1-3)Gal(b1-4)Glc
# Procedure, shortened: as §1
# Gal(b1-3)Gal(b1-4)GlcNAc = target: Gal(b1-3)Gal(b1-4)GlcNAc
# Procedure, shortened: as §1
# [9] = target: Gal(b1-3)GalNAc(b1-4)[Neu5Ac(a2-3)]Gal(b1-4)Glc
# Procedure, shortened: as §1
# [10] = target: Gal(b1-4)GlcNAc(b1-3)Gal(b1-3)GalNAc
# Procedure, shortened: as §1
# Gal3S(b1-3)GalNAc = target: Gal3S(b1-3)GalNAc
# Procedure, shortened: as §1
# [11] = target: GlcA3S(b1-3)Gal(b1-4)GlcNAc(b1-2)Man
# Procedure, shortened: as §1
# [12] = target: GlcA3S(b1-3)Gal(b1-4)GlcNAc(b1-3)Gal(b1-4)Glc
# Procedure, shortened: as §1
# [13] = target: GlcNAc(b1-2)Man(a1-3)[GlcNAc(b1-4)][GlcNAc(b1-2)Man(a1-6)]Man(b1-4)GlcNAc(b1-4)[Fuc(a1-6)]GlcNAc
# Procedure, shortened: as §1
# [14] = target: GlcNAc(b1-3)Gal(b1-3)GalNAc
# Procedure, shortened: as §1
# GlcNAc(b1-6)GalNAc = target: GlcNAc(b1-6)GalNAc
# Procedure, shortened: as §1
# [15] = target: Neu5Ac(a2-3)Gal(b1-3)GalNAc
# Procedure, shortened: as §1
# [16] = target: Neu5Ac(a2-3)Gal(b1-3)GalNAc(b1-3)Gal(a1-4)Gal(b1-4)Glc
# Procedure, shortened: as §1
# [17] = target: Neu5Ac(a2-3)Gal(b1-3)GalNAc(b1-4)[Neu5Ac(a2-3)]Gal(b1-4)Glc
# Procedure, shortened: as §1
# [18] = target: Neu5Ac(a2-3)Gal(b1-3)GalNAc6S
# Procedure, shortened: as §1
# [19] = target: Neu5Ac(a2-3)Gal(b1-3)[GlcNAc(b1-6)]GalNAc
# Procedure, shortened: as §1
# [20] = target: Neu5Ac(a2-3)Gal(b1-4)GlcNAc(b1-2)Man(a1-3)[GlcNAc(b1-4)][Neu5Ac(a2-3)Gal(b1-4)GlcNAc(b1-2)Man(a1-6)]Man(b1-4)GlcNAc(b1-4)GlcNAc
# Procedure, shortened: as §1
# [21] = target: Neu5Ac(a2-3)Gal(b1-4)GlcNAc(b1-2)[Neu5Ac(a2-3)Gal(b1-4)GlcNAc(b1-6)]Man(a1-6)[Neu5Ac(a2-3)Gal(b1-4)GlcNAc(b1-2)Man(a1-3)][GlcNAc(b1-4)]Man(b1-4)GlcNAc(b1-4)GlcNAc
# Procedure, shortened: as §1
# [22] = target: Neu5Ac(a2-3)Gal(b1-4)GlcNAc(b1-3)Gal
# Procedure, shortened: as §1
# [23] = target: Neu5Ac(a2-6)Gal(b1-4)GlcNAc(b1-2)Man(a1-3)[Neu5Ac(a2-6)Gal(b1-4)GlcNAc(b1-2)Man(a1-6)]Man(b1-4)GlcNAc(b1-4)GlcNAc
# Procedure, shortened: as §1
# [24] = target: Neu5Ac(a2-6)Gal(b1-4)GlcNAc(b1-2)Man(a1-3)[Neu5Ac(a2-6)Gal(b1-4)GlcNAc(b1-2)Man(a1-6)]Man(b1-4)GlcNAc(b1-4)[Fuc(a1-6)]GlcNAc
# Procedure, shortened: as §1
# [25] = target: Neu5Ac(a2-6)Gal(b1-4)GlcNAc(b1-3)Gal(b1-4)GlcNAc
# Procedure, shortened: as §1
# [26] = target: Neu5Ac(a2-6)Gal(b1-4)GlcNAc(b1-3)Gal(b1-4)[Fuc(a1-3)]GlcNAc(b1-3)Gal(b1-4)[Fuc(a1-3)]GlcNAc
# Procedure, shortened: as §1
# [27] = target: Neu5Ac(a2-8)Neu5Ac(a2-3)Gal(b1-3)GalNAc(b1-4)[Neu5Ac(a2-3)]Gal(b1-4)Glc
# Procedure, shortened: as §1
# [28] = target: Neu5Ac9Ac(a2-3)Gal(b1-3)GlcNAc
# Procedure, shortened: as §1
# Neu5Gc(a2-6)GalNAc = target: Neu5Gc(a2-6)GalNAc
# Procedure, shortened: as §1
# [29] = target: Neu5Gc(a2-8)Neu5Ac(a2-3)Gal(b1-4)GlcNAc
# Procedure, shortened: as §1
# [30] = target: Neu5Gc(a2-8)Neu5Gc(a2-3)Gal(b1-4)GlcNAc
# Procedure, shortened: as §1
binder,measurement,setting,value
"rAAL-I144G (Agrocybe aegerita), Q6WY08 (protein) MQGVNIYNISAGTSVDLAAPVTTGDIVTFFSSALNLNAGAGNPNNTTLNLFAENGAYLLHIAFRLQENVIIFNSRQPDGPWLVEQRVSDVANQFAGIDGKAMVTVFDHGDKYQVVINEKTVIQYTKQISGLTLSLSYNATEETSGFSTVVEAVTYTGLALEHHHHHH",glycan array binding signal (z-score),[1],-0.112
same,glycan array binding signal (z-score),[2],-0.208
same,glycan array binding signal (z-score),[3],-0.075
same,glycan array binding signal (z-score),[4],-0.088
same,glycan array binding signal (z-score),[5],-0.166
same,glycan array binding signal (z-score),[6],-0.134
same,glycan array binding signal (z-score),[7],2.88
same,glycan array binding signal (z-score),[8],-0.026
same,glycan array binding signal (z-score),Gal(b1-3)Gal(b1-4)GlcNAc,-0.134
same,glycan array binding signal (z-score),[9],-0.191
same,glycan array binding signal (z-score),[10],-0.191
same,glycan array binding signal (z-score),Gal3S(b1-3)GalNAc,17.3
same,glycan array binding signal (z-score),[11],11.8
same,glycan array binding signal (z-score),[12],9.46
same,glycan array binding signal (z-score),[13],-0.15
same,glycan array binding signal (z-score),[14],-0.103
same,glycan array binding signal (z-score),GlcNAc(b1-6)GalNAc,-0.16
same,glycan array binding signal (z-score),[15],1.67
same,glycan array binding signal (z-score),[16],1.35
same,glycan array binding signal (z-score),[17],1.33
same,glycan array binding signal (z-score),[18],4.09
same,glycan array binding signal (z-score),[19],1.74
same,glycan array binding signal (z-score),[20],1.63
same,glycan array binding signal (z-score),[21],-0.073
same,glycan array binding signal (z-score),[22],-0.059
same,glycan array binding signal (z-score),[23],-0.111
same,glycan array binding signal (z-score),[24],-0.049
same,glycan array binding signal (z-score),[25],-0.176
same,glycan array binding signal (z-score),[26],-0.095
same,glycan array binding signal (z-score),[27],1.99
same,glycan array binding signal (z-score),[28],-0.174
same,glycan array binding signal (z-score),Neu5Gc(a2-6)GalNAc,-0.086
same,glycan array binding signal (z-score),[29],-0.169
same,glycan array binding signal (z-score),[30],-0.122
